# A549 tox = A549 cytotoxicity, counter-screen for Nrf2 inhibitors; 390,000 compounds, 0.16% hits; AID 504648; A549 ARE-Fluc cells, CellTiter-Fluor viability, 18-24 h; Potency, µM (highest dose often 46 µM), without a hit: at the highest dose activity change, negative = cytotoxicity, actives largely listed as inhibitors; further: potency means the concentration at half of the fitted maximal effect; on the % scale 0 is the no-effect control and ±100 the full control effect
#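 A549 ARE-Fluc cells in 5% FBS OPTI-MEM, 5000 cells/well, rested 2 h then exposed to compounds in concentration-response for 18-24 h at 37 °C. Viability by CellTiter-Fluor fluorescence (Ex 405/Em 525) after 30 min; luciferase luminescence (BugLite, 15 min, RT) read afterwards.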
# 12-LOX inh = blocks human arachidonate 12S-lipoxygenase | P18054 | purified 12hLO, xylenol orange hydroperoxide absorbance | Potency, µM (series often up to 108 µM), inactives show at the top dose activity change, negative = inhibition, most hits filed as inhibitors | 580,000 compounds, 1.1% hits | AID 1671190; further: potency means the concentration at half of the fitted maximal effect; on the % scale 0 is the no-effect control and ±100 the full control effect
# Target sequence (P18054 whole entry, looked up): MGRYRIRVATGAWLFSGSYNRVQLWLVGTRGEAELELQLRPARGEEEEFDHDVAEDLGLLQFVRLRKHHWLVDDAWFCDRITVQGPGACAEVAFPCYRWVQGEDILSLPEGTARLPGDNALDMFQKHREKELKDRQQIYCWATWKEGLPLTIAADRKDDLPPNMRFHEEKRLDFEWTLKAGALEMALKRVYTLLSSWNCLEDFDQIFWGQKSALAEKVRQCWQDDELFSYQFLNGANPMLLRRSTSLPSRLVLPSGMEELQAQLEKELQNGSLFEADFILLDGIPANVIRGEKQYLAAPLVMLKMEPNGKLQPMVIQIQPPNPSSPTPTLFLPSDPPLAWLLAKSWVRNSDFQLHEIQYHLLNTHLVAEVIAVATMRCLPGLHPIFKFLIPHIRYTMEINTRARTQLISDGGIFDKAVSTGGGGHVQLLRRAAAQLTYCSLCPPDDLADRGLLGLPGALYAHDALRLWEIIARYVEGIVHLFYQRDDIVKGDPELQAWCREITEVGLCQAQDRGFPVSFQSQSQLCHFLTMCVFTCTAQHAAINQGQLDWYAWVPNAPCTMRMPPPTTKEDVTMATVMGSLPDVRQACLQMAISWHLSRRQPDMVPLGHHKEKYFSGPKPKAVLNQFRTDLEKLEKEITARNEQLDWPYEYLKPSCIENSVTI
#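 Purified human 12hLO (150 nM final) in 25 mM Hepes, 0.01% Triton X-100, pH 7.0 was preincubated 15 min at room temperature with compound. Then 40 uM arachidonic acid was added, 30 min. Hydroperoxide was read by Fe-XO absorbance ratio 573/405 nm.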
# mIDH1 inhibitor = blocks human mutant IDH1 R132H enzyme | O75874 | IDH1-R132H enzyme, NADPH consumption, diaphorase/resazurin fluorescence | Potency, µM (highest dose often 76.6 µM), without a hit: at the top dose activity change, negative = inhibition, most hits filed as inhibitors | 390,000 compounds, 0.093% hits | AID 602179; further: potency means the concentration at half of the fitted maximal effect; on the % scale 0 is the no-effect control and ±100 the full control effect; nearly all actives have a fitted effect of over 65% in size
#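 IDH1-R132H (0.5 ug/mL dispensed) in pH 7.5 Tris buffer was preincubated 30 min with compound, then given a substrate mix of 0.016 mM NADPH and 2 mM alpha-KG for 80 min at room temperature; remaining NADPH was read by diaphorase/resazurin fluorescence.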
# LDHA inh = inhibitors of human lactate dehydrogenase A. P00338. purified LDHA, NADH/diaphorase-resazurin fluorescence; stronger effect = lower value. 480,000 compounds, 0.15% hits. AID 1347041. activity change, % (values are at about 110 or 230 µM); in the data active means activity change below about -30%; inconclusive means mostly about -25% to -30%;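 further: plate controls were DMSO wells for no effect and wells without enzyme for full effect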
#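 Resorufin fluorescence (ex540/em590), read at 0 and 20 min after diaphorase/resazurin addition, reports the NADH left after a 5 min room-temperature reaction of 2 nM human LDH5 with 0.06 mM NADH and 0.2 mM pyruvate.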
# Nrf2 inh = inhibitors of Nrf2 signaling | A549 ARE-Fluc reporter, luciferase luminescence, 18-24 h | Potency, µM (doses to about 46 µM), inactives show at the top dose activity change, negative = inhibition, most hits filed as inhibitors | 360,000 compounds, 2.1% hits | AID 504444; further: potency means the concentration at half of the fitted maximal effect; on the % scale 0 is the no-effect control and ±100 the full control effect; nearly all actives have a fitted effect of over 60% in size
#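 A549 ARE_Fluc cells (5000/well, 5% FBS OPTI-MEM) pre-incubated 2 h, then treated with compounds 18-24 h at 37C/5% CO2 in concentration-response. CellTiter-Fluor viability read first; BugLite luciferase luminescence after 15 min at room temperature gives Nrf2 activity.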
# Nrf2 activator = activates Nrf2 signaling. 410,000 compounds, 0.31% hits. Potency, µM (top dose mostly 46.1 µM), without a hit: top-dose activation, most hits filed as activators. AID 624171. AREc32 ARE-luciferase reporter (MCF7-derived line), luminescence, 24 h; further: potency means the concentration at half of the fitted maximal effect; % of control where 0% means no effect; nearly all actives have a fitted effect of over 65% in size
#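 AREc32 cells carrying an ARE-driven firefly luciferase, 1000 cells/well in OPTI-MEM with 5% FBS, dosed after overnight attachment and incubated 24 hr at 37 deg C. Steady-Glo luminescence read after 30 min at RT.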
# Active calls of the source: *; u = inconclusive; x = no result given; ! = a repeat was not active; [ ] = remark or other dose. In the library only some 2.7% were active in any assay of this set; here they are far more common. Unless noted, the call rests on the fitted dose curve; in most records, active means well fitted curve in the direction sought with a large enough effect; inconclusive means small, poorly fitted or top-dose-only effect, or another doubt; inactive means no such curve, though single readings can be large; an effect the other way counts as inactive or inconclusive.
SMILES,A549 tox,12-LOX inh,mIDH1 inhibitor,LDHA inh,Nrf2 inh,Nrf2 activator
CCC(CC)Nc1nnc(C)c(C)c1C#N,x,-19%,x,24,x,x
C=C(CCC(=O)c1ccccc1)C(=O)c1ccccc1,-1%,-15%,u,-10,-13%,u
O=C1C(Cl)=C(NCCc2ccccc2)C(=O)c2ccccc21,-5%,4µM*,25%,55,2%,u
CC(=O)N1CCN(C(=O)CN2C(=O)NC(C)(c3ccc4ccccc4c3)C2=O)CC1 (centres undefined),6%,363%,4%,-15,-10%,0%
CCOC(=O)c1ccc(NC(=S)N2CCSC2c2ccc(OC)cc2)cc1 (centres undefined),-3%,u,4%,-7,-11%,2%
NC(=O)C1CCN(C(=O)Cc2c[nH]c3ccccc23)CC1,x,44%,x,-6,x,x
CCOc1ccccc1NC(=O)c1ccc(NC(=O)c2ccco2)cc1,-2%,38%,6%,-8,23µM*,0%
COc1ccc(NC(=O)CNC(c2ccccc2)c2ccccc2)cc1,-10%,u,16%,-20,5%,-1%
Cc1ccn2c(-c3n[nH]c(=S)n3Cc3ccccc3)c(C)nc2c1,-13%,8.9µM*,-2%,-7,-15%,0%
Cc1ccc(C(=O)N2CCC3(CC2)NC(=O)N(c2cccc(F)c2)N3)cc1,x,2.5µM*,x,x,x,x
COc1ccc(-c2coc3cc(OCC(=O)O)ccc3c2=O)cc1OC,x,u,x,8,x,x
S=C(NCCSCc1ccc(Cl)cc1Cl)Nc1ccccc1,-11%,u,14%,-3,u,0%
CCCCCNC(=O)C(c1cc2ccccc2o1)n1c(=O)c(-c2ccco2)nc2ccccc21 (centres undefined),x,40µM*,x,1,x,x
CCOc1ccc(NC(=O)Cn2c(=O)cc(C)c3c(C)nn(C)c32)cc1,0%,-10%,0%,-7,13µM*,1%
CC(=O)N1CCN(Cc2nc3cc(NC(=O)COc4cccc(C)c4)ccc3n2C)CC1,-5%,u,3%,2,23µM*,0%
Cc1ccc(N(C(=O)c2cc3ccccc3oc2=O)C2C=CS(=O)(=O)C2)cc1 (centres undefined),1%,9%,4%,0,1%,0%
COc1cccc(NC(=O)NC[C@H]2O[C@@H](CO)[C@@H](O)[C@H]2N2CCN(c3ccccc3OC)CC2)c1,x,18µM*,x,x,x,x
COc1ccc(S(=O)(=O)N2CCCCCC2)cc1N(C)S(=O)(=O)c1ccccc1,-9%,-8%,0%,-8,23µM*,0%
FC(F)(F)Sc1ccc(N=Cc2c3ccccc3cc3ccccc23)cc1,x,u,x,-1,x,x
CCOC(=O)c1ccc(N2C(=O)c3n[nH]c(C)c3C2c2ccc(F)cc2)cc1 (centres undefined),x,0%,x,-7,x,x
CCN(Cc1ccccc1)S(=O)(=O)c1ccc(C(=O)Nc2nnc(C)o2)cc1,-10%,93%,-6%,2,13µM*,-1%
Cc1sc(-n2c(C)cc(/C=C3\SC(=S)NC3=O)c2C)c(C#N)c1C,21µM*,u,-19%,-7,u,9%
COc1ccc2cnn(CC(=O)N3CCN(Cc4ccccc4)CC3)c(=O)c2c1OC,x,37%,x,-4,x,x
CC(C)C(=O)NC(=S)Nc1ccccc1N1CCN(C(=O)c2ccc(Cl)cc2)CC1,1%,45µM*,0%,1,-8%,0%
CC(=O)Nc1ccc(-c2csc(NC(=O)CC(NC(C)=O)c3ccccc3)n2)cc1 (centres undefined),1%,u,2%,-8,0%,0%
SMILES,A549 tox,12-LOX inh,mIDH1 inhibitor,LDHA inh,Nrf2 inh,Nrf2 activator
COCCNC(=O)[C@@H]1CCC[C@@H](NC(=O)c2ccccc2)CN(C)C(=O)C1,x,20%[176 µM],x,x,x,x
CC(=O)c1ccc(C)cc1,x,-1%[176 µM],x,x,x,x
O=C1[C@H]2[C@@H](c3ccccc3)N[C@]3(CCCN(Cc4ccc(Cl)cc4)C3=O)[C@H]2C(=O)N1Cc1ccccc1,x,7.9µM*,u,0,x,0%
O=C(C1=C(O)C(=O)N(CC2CCCO2)C1c1ccccc1Cl)c1ccco1 (centres undefined),2%,32µM*,7%,3,-14%,0%
Nc1c(C(=O)Nc2ccccc2Br)sc2nc(-c3cccs3)ccc12,19%,-17%,-6%,-11,6%,u
CCCCCCN1C=CC(=C2C(=O)c3ccccc3C2=O)C=C1,-1%,-1%,1%,-4,u,-1%
CCCNC(=O)N[C@@H]1CCC[C@@H](C(=O)NCCOC)CC(=O)N(C)C1,x,25µM*,x,x,x,x
COc1ccc2nc(N3C(=O)C(O)=C(C(=O)c4ccco4)C3c3ccc(OC)c(OC)c3)sc2c1 (centres undefined),x,40µM*,10%,2,x,3%
COCCNc1oc(COc2ccccc2F)nc1C#N,x,13%,x,8,x,x
COc1ccccc1N1CCN(C(=O)C2CCCN(c3ncnc4c3nc3n4CCCCC3)C2)CC1 (centres undefined),-2%,31%,1%,2,u,0%
COc1ccccc1OC(C)C(=O)Nc1nc(-c2ccc(S(=O)(=O)N3CCOCC3)cc2)cs1 (centres undefined),u,-3%,4%,-2,4%,0%
COc1cccc(NC(=O)CSc2nnc(COc3ccc4c(c3)CCCC4)o2)c1,-8%,14µM*,5%,-11,5%,-2%
CC(C)Sc1nc2c(c(=O)[nH]c(=O)n2C)n1Cc1ccccc1,u,u,0%,-30*!,-17%,0%
CCOC(=O)c1c(NC(=O)C2=C(C)NC(=S)NC2c2ccc(F)cc2F)sc(C)c1C (centres undefined),-15%,40µM*,5%,-1,u,3%
Cc1cc2oc(=O)cc(CN3CCCCC3C)c2cc1Cl (centres undefined),11%,18µM*,-9%,1,-10%,0%
COC(=O)c1oc(-c2ccccc2)nc1C,6%,-14%,4%,-5,0%,13µM*
CC(C)=CCOc1ccc2c(-c3cc4ccccc4oc3=O)cc(=O)oc2c1,x,4%,x,-2,x,x
Cc1nc(SCc2ccccc2)c2ccsc2n1,-1%,6%,9%,1,-24%,u
CCN(CC)S(=O)(=O)c1ccc(C)c(NC(=S)Nc2cccc(S(=O)(=O)N3CCCCCC3)c2)c1,-5%,u,1%,-1,23µM*,0%
CCOc1ccc(-c2[nH]c3c(c2-c2ccc(OC)cc2)c(=O)[nH]c(=O)n3C)cc1OC,x,u,x,-3,x,x
CCc1ccc(-c2cc(C)no2)cc1S(=O)(=O)N1CCOc2ccc(C)cc21,2%,-1%,-15%,-4,13µM*,3%
CC(C)c1ccc(C(O)P(=O)(OC2CCCCC2)OC2CCCCC2)cc1 (centres undefined),u,u,12%,4,16µM*,0%
O=S1(=O)CC(N2CCSCC2)CN1Cc1cn(Cc2cccc(C(F)(F)F)c2)nn1 (centres undefined),x,-5%,x,0,x,0%
COc1ccc2cc(S(=O)(=O)c3cc(C)cc(C)c3)c(=O)oc2c1,x,-50%,x,13,x,x
CC(=O)NC(=S)NNC(=O)c1ccc(C(C)(C)C)cc1,x,-32%,x,-4,x,x
CC1(c2ccccc2)N(Cc2ccccc2C#N)C(=O)OC12CCN(Cc1c[nH]c3ccccc13)CC2 (centres undefined),x,32µM*,x,x,x,x
O=C(c1ccc2ncsc2c1)N1CCN(c2nc3ccccc3s2)CC1,-19%,-24%,4%,-5,18µM*,2%
Cc1cccc(C(=O)NC(=S)NNC(=O)Cc2ccccc2)c1,-10%,45µM*,16%,-5,u,0%
CCCc1cc(N2CCC(NCCOC(C)C)CC2)nc(C)n1,x,43%,x,x,x,x
